Reference: PubChem BioAssay (EPA / NIEHS)
Records with an inconclusive call do not appear. Calls of active or inactive are those of the source. Rule for the calls, unless noted: active = hit-call score of the fitted dose curve at least 0.9, where 1 is the maximum; inactive = score below 0.9.

How the values were obtained:
[1] = ATG_AP_2_CIS: Attagene CIS-FACTORIAL HepG2 Assay for human Activator Protein 2 (AP-2) (AID 2282932); settings: HepG2 AP-2 cis-reporter, Attagene transcription factor profiling; actives raise or lower the signal
How it was run: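 Assay in transfected HepG2 with promoter-regulated reporters, 24 h incubation after dosing. Signal is reporter mRNA fluorescence (RT-PCR, capillary electrophoresis), analysed for both increases and decreases relative to DMSO controls.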

[2] = target: Transcription factor E2F1 (Homo sapiens) (UniProt Q01094); assay: ATG_E2F_CIS: Attagene CIS-FACTORIAL HepG2 Assay for human E2F Transcription Factor 1 (AID 2282935); settings: HepG2 Attagene cis-reporter, E2F reporter RNA transcripts; actives raise or lower the signal
How it was run: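 In this cis-factorial format, endogenous factor activity drives transfected reporters in HepG2; transcripts collected at 24 h are quantified by fluorescence after RT-PCR and capillary separation.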

[3] = ATG_M_61_CIS: Attagene CIS-FACTORIAL HepG2 Assay for M61 Transcription Factor (Internal Marker) (AID 2282937); settings: HepG2 Attagene CIS-FACTORIAL M61 internal marker reporter; actives raise or lower the signal
How it was run: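 Readout is reporter mRNA by RT-PCR, fluorescent primer extension and capillary electrophoresis, with gain or loss fitted relative to DMSO. Transfected HepG2 cells carrying endogenous-TF-driven cis reporters were exposed to chemicals for 24 hours.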

[4] = ATG_EGR_CIS: Attagene CIS-FACTORIAL HepG2 Assay for human Early Growth Response 1 (EGR1) (AID 2282938); settings: HepG2 Attagene CIS-FACTORIAL EGR reporter mRNA; actives raise or lower the signal
How it was run: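 After 24 h compound exposure, RNA from reporter-transfected HepG2 cells was reverse-transcribed, PCR-amplified, fluorescently labelled and resolved by capillary electrophoresis. EGR1 reporter transcript changes, up or down, were fitted against DMSO, reflecting endogenous transcription-factor activity.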

[5] = ATG_Ets_CIS: Attagene CIS-FACTORIAL HepG2 Assay for human Erythroblast Transformation Specific (ETS) (AID 2282941); settings: HepG2 ETS cis-reporter transcription, actives raise or lower the signal
How it was run: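 Endogenous transcription factor activity read as reporter mRNA via RT-PCR and capillary electrophoresis, with gain or loss fitted bidirectionally against DMSO. Human HepG2 liver cells, transiently transfected CIS reporter constructs, 24 h exposure.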

[6] = target: Hepatocyte nuclear factor 3-beta (Homo sapiens) (UniProt Q9Y261); assay: ATG_FoxA2_CIS: Attagene CIS-FACTORIAL HepG2 Assay for human Forkhead box A2 (FOXA2) (AID 2282942); settings: HepG2 cis-reporter transcription factor activity, 24 h; actives raise or lower the signal
How it was run: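 Endogenous transcription factor activity is captured via cis-element-driven reporter transcripts in transfected HepG2. Total RNA taken at 24 h post-dosing; labelled RT-PCR products resolved by capillary electrophoresis. Gain or loss fitted versus DMSO.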

[7] = ATG_FoxO_CIS: Attagene CIS-FACTORIAL HepG2 Assay for human Forkhead box O (FoxO) (AID 2282943); settings: HepG2 Attagene cis-reporter, FoxO element, mRNA; actives raise or lower the signal
How it was run: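 24 h chemical exposure, HepG2 with transient cis-MRTU transfection. RNA extraction, oligo(dT) RT, reporter-specific PCR, primer-extension labelling, HpaI digestion, CE fragment analysis; bidirectional fit, DMSO baseline.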

[8] = target: Hypoxia-inducible factor 1-alpha (Homo sapiens) (UniProt Q16665); assay: ATG_HIF1a_CIS: Attagene CIS-FACTORIAL HepG2 Assay for human Hypoxia Inducible Factor 1 (HIF1A) (AID 2282951); settings: HepG2 Attagene cis-factorial HIF1a reporter transcription; actives raise or lower the signal
How it was run: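 Activity is fitted in both directions relative to DMSO. Reporter transcripts are read by RT-PCR, fluorescent primer extension and capillary electrophoresis after 24 h chemical treatment. The cells are HepG2 carrying transiently transfected cis-element-driven reporter units responding to endogenous factors.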

[9] = ATG_RORE_CIS: Attagene CIS-FACTORIAL HepG2 Assay for human RAR-related Orphan Receptor Element (RORE) (AID 2282959); settings: HepG2 Attagene cis-factorial RORE reporter, mRNA; actives raise or lower the signal
How it was run: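 RORE reporter transcripts reflecting endogenous factor activity were read after 24 h compound exposure of transfected HepG2 cells, using reverse transcription, PCR, fluorescent labelling and capillary electrophoresis sizing. Gain or loss fitted against DMSO.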

[10] = ATG_TGFb_CIS: Attagene CIS-FACTORIAL HepG2 Assay for human Transforming Growth Factor (TGF) (AID 2282967); settings: HepG2 Attagene CIS TGFb reporter, mRNA transcription; actives raise or lower the signal
How it was run: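 HepG2 cells transiently transfected with cis-promoter-driven multiplexed reporter units; 24 h compound exposure. Reporter mRNA measured by RT-PCR, 6-FAM labeling, HpaI digestion and capillary electrophoresis; bidirectional fit versus DMSO baseline.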

[11] = ATG_VDRE_CIS: Attagene CIS-FACTORIAL HepG2 Assay for human Vitamin D Receptor Element (VDRE) (AID 2282968); settings: HepG2 VDRE cis-reporter transcription, actives raise or lower the signal
How it was run: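 Transfected HepG2 reporter cells, chemical treatment 24 h. RNA isolated, cDNA amplified with reporter-specific primers, products analysed by capillary electrophoresis. Endpoint fitted in both directions versus DMSO.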

[12] = target: Transcriptional activator Myb (Homo sapiens) (UniProt P10242); assay: ATG_Myb_CIS: Attagene CIS-FACTORIAL HepG2 Assay for human Myeloblastosis (Myb) Proto-Oncogene Transcription Factor (AID 2282986); settings: HepG2 Attagene CIS-FACTORIAL Myb reporter transcription; actives raise or lower the signal
How it was run: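 Reporter mRNA is quantified by RT-PCR and capillary electrophoresis 24 h after dosing HepG2 cells transfected with cis-regulated reporter units, which track endogenous transcription factor activity. Gain and loss of signal are fitted versus DMSO baseline.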

[13] = target: Nuclear respiratory factor 1 (Homo sapiens) (UniProt Q16656); assay: ATG_NRF1_CIS: Attagene CIS-FACTORIAL HepG2 Assay for human Nuclear Respiratory Factor 1 (NRF1) Orphan Gene (AID 2282987); settings: HepG2 NRF1 cis-element reporter, Attagene multiplex; actives raise or lower the signal
How it was run: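 Endogenous NRF1-driven reporter transcription in transfected HepG2 cells after 24 h treatment. Readout: RT-PCR products, 6-FAM labelled and resolved by capillary electrophoresis; changes fitted both directions relative to DMSO.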

[14] = ATG_NFI_CIS: Attagene CIS-FACTORIAL HepG2 Assay for human Nuclear Factor I (NFI) (AID 2282989); settings: HepG2 cis-regulatory reporter, NFI response element transcription; actives raise or lower the signal
How it was run: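 HepG2 cells transiently transfected with cis-element-driven multiplexed reporter transcription units, dosed for 24 h. Reporter mRNA quantified by RT-PCR, fluorescent labelling, HpaI digestion and capillary electrophoresis; bidirectional fit versus DMSO baseline.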

[15] = target: Myc proto-oncogene protein (Homo sapiens) (UniProt P01106); assay: ATG_Myc_CIS: Attagene CIS-FACTORIAL HepG2 Assay for human Myelocytomatosis (Myc) Proto-Oncogene Transcription Factor (AID 2282990); settings: HepG2, Attagene cis-reporter transcription factor activity; actives raise or lower the signal
How it was run: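 DMSO-normalised, bidirectionally fitted reporter mRNA signal. HepG2 cells transfected with cis reporter constructs, treated 24 h; transcripts detected by RT-PCR, 6-FAM primer extension and CE.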

[16] = target: Cellular tumor antigen p53 (Homo sapiens) (UniProt P04637); assay: ATG_p53_CIS: Attagene CIS-FACTORIAL HepG2 Assay for human p53 Transcription Factor (AID 2282994); settings: HepG2 p53 cis-element reporter, Attagene mRNA; actives raise or lower the signal
How it was run: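 Endogenous p53 activity read in transiently transfected HepG2 from a cis-element-driven reporter transcript after 24 h exposure. RNA reverse-transcribed, PCR-amplified, fluorescently labelled and sized by capillary electrophoresis; gain or loss fitted against DMSO baseline.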

[17] = target: Nuclear receptor subfamily 1 group I member 2 (Homo sapiens) (UniProt O75469); assay: ATG_PXR_TRANS: Attagene TRANS-FACTORIAL HepG2 Assay for human Pregnane X Receptor (PXR) (AID 2283008; active = hit-call score of the fitted dose curve at least 0.9, where 1 is the maximum)
How it was run: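 Transactivation by exogenous PXR–GAL4 fusion measured as reporter transcript induction after 24 h compound treatment of transfected human HepG2 cells. Read-out via RT-PCR and capillary electrophoresis of labelled fragments, fitted upward relative to DMSO.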

[18] = ATG_XTT_Cytotoxicity: Cytotoxicity Assessment in the Attagene TRANS-FACTORIAL HepG2 Assay (AID 2283584; active = hit-call score of the fitted dose curve at least 0.9, where 1 is the maximum)
How it was run: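 24 h chemical exposure of reporter-transfected HepG2; XTT signal loss vs DMSO indicates cytotoxicity.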

[19] = target: Cellular tumor antigen p53 (Homo sapiens) (UniProt P04637); assay: TOX21_p53_BLA_p2_ratio: Tox21 HCT-116 p53 Agonism Beta-lactamase Assay, Ratio, Phase 2 (AID 2283592; active = hit-call score of the fitted dose curve at least 0.9, where 1 is the maximum)
How it was run: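 DMSO-normalized, positive-direction endpoint derived from the 460 nm/530 nm FRET ratio in HCT116 p53 beta-lactamase reporter cells exposed 16 h at 37C and loaded with CCF4-AM for 2 h.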

[20] = target: X-box-binding protein 1 (Homo sapiens) (UniProt P17861); assay: ATG_Xbp1_CIS: Attagene CIS-FACTORIAL HepG2 Assay for human X-box Binding Protein 1 (XBP1) (AID 2282972); settings: HepG2 XBP1 cis-element reporter, Attagene multiplex; actives raise or lower the signal
How it was run: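 Reporter transcripts were quantified by RT-PCR with fluorescent primer extension and capillary electrophoresis after 24 h chemical exposure. Cells: transiently transfected HepG2 carrying cis-regulated reporter constructs; data fitted bidirectionally relative to DMSO.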

Measured: outcome

Sequence of Cellular tumor antigen p53 (Homo sapiens) (P04637 whole entry, looked up): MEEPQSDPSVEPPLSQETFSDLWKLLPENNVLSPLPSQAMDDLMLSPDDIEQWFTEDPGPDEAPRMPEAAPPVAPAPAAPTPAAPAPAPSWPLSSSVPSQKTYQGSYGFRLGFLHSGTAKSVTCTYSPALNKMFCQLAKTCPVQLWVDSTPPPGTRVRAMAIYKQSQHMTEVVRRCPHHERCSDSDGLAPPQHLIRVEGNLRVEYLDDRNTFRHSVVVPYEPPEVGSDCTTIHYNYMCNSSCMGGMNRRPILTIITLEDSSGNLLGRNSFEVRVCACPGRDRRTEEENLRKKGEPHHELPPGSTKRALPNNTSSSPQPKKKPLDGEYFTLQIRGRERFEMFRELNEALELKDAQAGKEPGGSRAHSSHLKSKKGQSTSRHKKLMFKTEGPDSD
Sequence of Nuclear receptor subfamily 1 group I member 2 (Homo sapiens) (O75469 whole entry, looked up, the tested form may be a part): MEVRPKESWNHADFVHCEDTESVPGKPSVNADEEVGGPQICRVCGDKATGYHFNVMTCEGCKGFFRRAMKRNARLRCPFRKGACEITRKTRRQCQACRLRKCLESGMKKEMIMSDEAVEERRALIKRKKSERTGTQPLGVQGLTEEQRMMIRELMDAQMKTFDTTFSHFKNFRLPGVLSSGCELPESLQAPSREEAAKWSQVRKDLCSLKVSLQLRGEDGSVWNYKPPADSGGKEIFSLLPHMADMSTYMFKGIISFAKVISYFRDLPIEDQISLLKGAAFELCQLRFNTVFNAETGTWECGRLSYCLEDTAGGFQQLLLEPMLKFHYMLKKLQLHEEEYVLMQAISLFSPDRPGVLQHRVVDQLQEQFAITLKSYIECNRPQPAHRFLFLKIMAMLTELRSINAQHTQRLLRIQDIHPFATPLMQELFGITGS
Sequence of Nuclear respiratory factor 1 (Homo sapiens) (Q16656 whole entry, looked up): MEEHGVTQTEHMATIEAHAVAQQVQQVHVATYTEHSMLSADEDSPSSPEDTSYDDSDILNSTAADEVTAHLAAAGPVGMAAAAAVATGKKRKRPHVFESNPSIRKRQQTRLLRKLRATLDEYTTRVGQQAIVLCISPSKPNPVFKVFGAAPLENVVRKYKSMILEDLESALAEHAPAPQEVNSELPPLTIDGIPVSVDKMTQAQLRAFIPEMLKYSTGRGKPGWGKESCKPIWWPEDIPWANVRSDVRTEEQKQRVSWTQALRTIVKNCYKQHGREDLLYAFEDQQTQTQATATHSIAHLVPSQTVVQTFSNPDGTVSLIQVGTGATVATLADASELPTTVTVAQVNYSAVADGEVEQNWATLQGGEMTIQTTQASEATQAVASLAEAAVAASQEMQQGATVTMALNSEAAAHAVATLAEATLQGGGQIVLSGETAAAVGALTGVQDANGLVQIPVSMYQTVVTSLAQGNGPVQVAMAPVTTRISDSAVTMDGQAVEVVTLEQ
Sequence of Hepatocyte nuclear factor 3-beta (Homo sapiens) (Q9Y261 whole entry, looked up): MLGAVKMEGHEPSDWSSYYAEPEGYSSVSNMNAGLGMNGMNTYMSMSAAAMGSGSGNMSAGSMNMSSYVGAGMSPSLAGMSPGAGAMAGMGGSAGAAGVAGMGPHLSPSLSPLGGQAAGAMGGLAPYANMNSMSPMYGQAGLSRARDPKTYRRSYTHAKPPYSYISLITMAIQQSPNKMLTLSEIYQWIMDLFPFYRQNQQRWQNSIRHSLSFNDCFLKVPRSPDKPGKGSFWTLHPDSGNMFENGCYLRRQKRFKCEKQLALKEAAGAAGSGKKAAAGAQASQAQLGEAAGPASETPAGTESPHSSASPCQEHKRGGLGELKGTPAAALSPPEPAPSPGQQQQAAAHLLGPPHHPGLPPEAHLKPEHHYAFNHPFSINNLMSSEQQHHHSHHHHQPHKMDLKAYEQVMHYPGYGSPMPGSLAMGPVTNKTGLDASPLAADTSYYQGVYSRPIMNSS
Sequence of Hypoxia-inducible factor 1-alpha (Homo sapiens) (Q16665 whole entry, looked up): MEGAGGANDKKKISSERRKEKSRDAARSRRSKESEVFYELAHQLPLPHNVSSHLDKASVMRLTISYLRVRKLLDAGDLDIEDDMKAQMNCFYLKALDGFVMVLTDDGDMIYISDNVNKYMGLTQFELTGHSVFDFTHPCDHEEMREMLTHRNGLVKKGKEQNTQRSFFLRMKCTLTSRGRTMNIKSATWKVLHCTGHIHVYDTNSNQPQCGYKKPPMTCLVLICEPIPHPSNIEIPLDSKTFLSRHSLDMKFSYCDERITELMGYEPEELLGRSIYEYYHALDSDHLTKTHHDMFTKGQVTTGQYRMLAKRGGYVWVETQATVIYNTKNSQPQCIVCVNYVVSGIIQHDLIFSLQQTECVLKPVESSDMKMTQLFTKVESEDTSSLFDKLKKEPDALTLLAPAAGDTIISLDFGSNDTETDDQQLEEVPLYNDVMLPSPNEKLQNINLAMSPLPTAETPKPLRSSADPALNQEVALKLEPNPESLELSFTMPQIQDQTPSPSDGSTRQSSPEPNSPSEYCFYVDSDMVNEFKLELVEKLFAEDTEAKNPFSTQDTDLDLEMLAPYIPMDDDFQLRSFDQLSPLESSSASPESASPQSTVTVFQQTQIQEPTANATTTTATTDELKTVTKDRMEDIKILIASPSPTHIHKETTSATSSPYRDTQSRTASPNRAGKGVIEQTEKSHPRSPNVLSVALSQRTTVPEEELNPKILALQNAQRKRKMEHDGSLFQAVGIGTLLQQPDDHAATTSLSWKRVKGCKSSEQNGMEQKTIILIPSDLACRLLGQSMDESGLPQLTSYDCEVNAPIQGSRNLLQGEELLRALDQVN
Sequence of Transcriptional activator Myb (Homo sapiens) (P10242 whole entry, looked up): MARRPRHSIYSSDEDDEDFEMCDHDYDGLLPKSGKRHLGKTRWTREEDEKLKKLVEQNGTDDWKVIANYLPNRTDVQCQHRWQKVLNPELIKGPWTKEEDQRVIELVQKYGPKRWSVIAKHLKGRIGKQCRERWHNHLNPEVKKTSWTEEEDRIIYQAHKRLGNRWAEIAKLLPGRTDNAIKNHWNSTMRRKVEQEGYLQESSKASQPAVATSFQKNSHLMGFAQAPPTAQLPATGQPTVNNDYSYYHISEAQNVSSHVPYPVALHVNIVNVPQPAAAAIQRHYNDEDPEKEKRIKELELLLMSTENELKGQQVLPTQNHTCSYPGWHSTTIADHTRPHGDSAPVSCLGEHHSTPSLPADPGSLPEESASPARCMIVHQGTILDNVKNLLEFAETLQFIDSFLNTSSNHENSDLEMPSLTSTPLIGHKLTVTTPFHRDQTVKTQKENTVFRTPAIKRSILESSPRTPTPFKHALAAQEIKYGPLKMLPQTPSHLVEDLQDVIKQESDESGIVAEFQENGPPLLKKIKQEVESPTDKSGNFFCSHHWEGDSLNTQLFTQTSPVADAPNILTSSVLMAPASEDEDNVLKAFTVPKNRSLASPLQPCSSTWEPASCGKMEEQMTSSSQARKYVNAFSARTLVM
Sequence of Myc proto-oncogene protein (Homo sapiens) (P01106 whole entry, looked up): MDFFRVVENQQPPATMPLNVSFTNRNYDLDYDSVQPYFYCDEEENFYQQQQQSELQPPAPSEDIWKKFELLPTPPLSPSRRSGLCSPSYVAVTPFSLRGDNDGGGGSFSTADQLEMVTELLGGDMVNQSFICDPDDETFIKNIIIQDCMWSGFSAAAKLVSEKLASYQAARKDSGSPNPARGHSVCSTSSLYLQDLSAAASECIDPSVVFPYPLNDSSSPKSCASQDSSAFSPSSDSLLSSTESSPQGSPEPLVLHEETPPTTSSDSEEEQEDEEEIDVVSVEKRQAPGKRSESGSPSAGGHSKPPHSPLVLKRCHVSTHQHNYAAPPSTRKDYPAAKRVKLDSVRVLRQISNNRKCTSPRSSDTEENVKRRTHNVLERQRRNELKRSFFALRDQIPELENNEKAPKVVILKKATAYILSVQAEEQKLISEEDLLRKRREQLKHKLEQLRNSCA
Sequence of Transcription factor E2F1 (Homo sapiens) (Q01094 whole entry, looked up): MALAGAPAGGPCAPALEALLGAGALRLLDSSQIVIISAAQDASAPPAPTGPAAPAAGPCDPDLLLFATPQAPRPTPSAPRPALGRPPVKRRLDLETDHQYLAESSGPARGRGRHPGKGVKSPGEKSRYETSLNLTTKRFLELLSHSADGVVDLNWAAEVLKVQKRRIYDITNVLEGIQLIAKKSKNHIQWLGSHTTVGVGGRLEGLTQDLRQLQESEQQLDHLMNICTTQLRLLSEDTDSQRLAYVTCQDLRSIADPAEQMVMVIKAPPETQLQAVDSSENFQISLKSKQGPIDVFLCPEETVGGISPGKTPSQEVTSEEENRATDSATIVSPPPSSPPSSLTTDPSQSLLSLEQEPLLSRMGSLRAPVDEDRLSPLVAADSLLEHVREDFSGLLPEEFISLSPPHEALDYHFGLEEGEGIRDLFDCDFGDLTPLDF
Sequence of X-box-binding protein 1 (Homo sapiens) (P17861 whole entry, looked up): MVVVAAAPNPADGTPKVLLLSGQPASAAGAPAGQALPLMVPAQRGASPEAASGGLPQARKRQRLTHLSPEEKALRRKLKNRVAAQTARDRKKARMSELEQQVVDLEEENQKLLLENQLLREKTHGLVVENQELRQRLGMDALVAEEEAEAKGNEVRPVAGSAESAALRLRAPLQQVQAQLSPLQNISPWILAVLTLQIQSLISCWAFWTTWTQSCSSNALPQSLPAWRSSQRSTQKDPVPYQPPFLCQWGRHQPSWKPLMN

O=C1NC(=O)[C@@H]2CC=CC[C@H]12
inactive: [1] | [2] | [3] | [4] | [5] | [6] | [7] | [8] | [9] | [10] | [11] | [12] | [13] | [14] | [15] | [16] | [17] | [18] | [19]

C1=CCC=C1
inactive: [1] | [4] | [5] | [6] | [7] | [8] | [9] | [10] | [11] | [12] | [13] | [14] | [15] | [18]

CCCCOC(=O)COc1ccc(Cl)cc1Cl
inactive: [1] | [2] | [3] | [4] | [5] | [6] | [7] | [8] | [9] | [10] | [11] | [12] | [13] | [14] | [16] | [17] | [18] | [19]

CC1=NN(c2cc(Cl)c(S(=O)(=O)O)cc2Cl)C(=O)C1N=Nc1ccc(S(=O)(=O)O)cc1 (configuration not stated)
inactive: [1] | [4] | [5] | [6] | [8] | [9] | [10] | [11] | [20] | [12] | [13] | [14] | [16] | [17] | [18] | [19]
